Pf growth 48h: inhibits P. falciparum growth in the first generation, 48 h | P. falciparum luciferase growth in erythrocytes, 48 h | AID 504832 | Potency, µM (top dose mostly 28.7 µM), actives largely listed as inhibitors | 5.9% of 310,000 active
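First compound was added to culture medium, then infected red cells at 0.1% parasitemia and 2% hematocrit (final). After incubation at 37 C under 5% CO2, luciferase detection reagent was dispensed and light output recorded.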
Cycloheximide cs: affects cycloheximide protein synthesis inhibition readout, counter-screen; AID 2314; cell reporter, cycloheximide protein synthesis inhibition counterscreen; max response, %; 12% of 300,000 active; in the data active = max response mostly above about 13%, no sharp cut-off; inactive = mostly below about 14%; note: read at 38.3 µM for the half of the compounds with a filed dose
Pf growth 96h: P. falciparum growth inhibition at 96 hour, primary screen for plastid delayed-death inhibitors; Potency, µM (top dose mostly 28.7 µM), hits mostly inhibitors; 6.9% of 320,000 active; P. falciparum luciferase reporter growth, 96 h
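Cell-based qHTS: luciferase-tagged P. falciparum in erythrocytes (2% hematocrit, 0.05% parasitemia final) incubated with compounds for 96 hours, 37 C, 5% CO2; luciferase detection reagent then added and luminescence measured.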
Shiga toxin inh: blocks Shiga toxin action in Vero cells | Vero cells, Shiga toxin protein synthesis inhibition reporter | inhibition, % at 38.7 µM | 9.2% of 290,000 active | AID 2315; in the data active = inhibition mostly above about 28%, no sharp cut-off; inactive = mostly below about 43%
LmPK inh: blocks Leishmania mexicana pyruvate kinase activity | 0.37% of 290,000 active | purified LmPK, Kinase-Glo ATP luminescence, 1 h | Q27686 | Potency, µM (doses to about 57.5 µM), usual class: inhibitors
Target sequence (Q27686 whole entry, looked up): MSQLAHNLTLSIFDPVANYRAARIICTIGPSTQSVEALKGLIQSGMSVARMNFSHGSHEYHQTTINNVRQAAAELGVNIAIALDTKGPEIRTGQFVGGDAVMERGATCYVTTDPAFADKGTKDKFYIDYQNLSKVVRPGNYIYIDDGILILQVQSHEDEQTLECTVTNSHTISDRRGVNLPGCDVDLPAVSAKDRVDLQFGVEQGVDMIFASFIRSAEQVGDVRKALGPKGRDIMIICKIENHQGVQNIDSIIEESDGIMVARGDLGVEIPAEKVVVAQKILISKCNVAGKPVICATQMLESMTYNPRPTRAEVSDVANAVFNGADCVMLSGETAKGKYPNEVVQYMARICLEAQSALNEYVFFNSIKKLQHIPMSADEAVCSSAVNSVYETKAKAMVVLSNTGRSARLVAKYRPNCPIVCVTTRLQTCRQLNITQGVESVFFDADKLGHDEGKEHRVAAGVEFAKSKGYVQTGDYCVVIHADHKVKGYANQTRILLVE
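ATP generated from ADP (0.1 mM) and PEP (0.5 mM) by 0.1 nM LmPK over 1 h at room temperature (pH 7.2 imidazole buffer) was detected by coupled luciferase luminescence. Values were normalized to uninhibited and no-enzyme wells.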
Numbers stand for hits; – = inactive; ? = inconclusive; · = not tested or not shown; + = active, no number; [ ] = dose if it differs, or a comment. A selection: hits, their analogues and other compounds. The true share with any hit is near 22%. Unless noted, calls come from the whole dose curve; as a rule, active = well fitted inhibition curve with a large enough effect; inconclusive = small, poorly fitted or top-dose-only effect, or another doubt; inactive = no such curve, though single readings can be large or run the other way.

SMILES	Pf growth 48h	Cycloheximide cs	Pf growth 96h	Shiga toxin inh	LmPK inh
Cc1cccc(CN2C(=O)c3ccccc3S(=O)(=O)c3ccc(C(=O)NCCCN4CCCC4)cc32)c1	10µM	–	?	–	–
CCOC(=O)/C(=N/Nc1ccc(C)cc1)S(=O)(=O)c1ccc(Cl)cc1	–	22.8	·	–	–
O=C(c1ccc(F)cc1)c1ccc(-c2ccc(F)cc2)nc1	–	14	–	–	–
COc1cc(Nc2ccc(C(=O)O)cc2[N+](=O)[O-])cc(OC)c1	?	–	–	–	–
CC(C)[C@H]1COC(c2cccc([N+](=O)[O-])c2)=N1	·	–	·	–	·
Cc1ccc(CSC2=Nc3ccccc3C3=NC(CCC(=O)NCc4ccco4)C(=O)N23)cc1 (centres undefined)	?	–	–	–	–
Cc1ccccc1Nc1nc(N)nc(CSc2nnc(-c3ccccc3)n2C)n1	?	18	13µM	–	–
Cc1cccn2c(=O)c3cc(C(=O)NC4CCCC4)c(=N)n(CCc4ccccc4)c3nc12	0.47µM	–	4.1µM	–	–
CC1=NN(c2cccc(C(=O)O)c2)C(=O)/C1=C\C=C/c1ccccc1	?	79.9	–	+	–
CC(C)(C)C(=O)/C=c1\[nH]c(=O)/c(=C\c2ccccc2F)s1	–	–	–	–	–
COc1ccccc1NC(=O)C1CCN(C(=O)NCc2ccccc2)CC1	–	–	–	–	–
COc1ccc(SCCN2CC[C@@H](C)CCC2=O)cc1	–	·	–	·	·
CC1CCN(CC(=O)Nc2ccc(N3CCCCCC3)cc2)CC1	?	–	?	–	–
Cc1ccnc(NS(=O)(=O)c2cccs2)c1	–	–	·	–	–
Cc1ccc(C(C)C)c(OCc2ccc(C(=O)N/N=C/c3cccc(O)c3O)cc2)c1	1.7µM	29	2.6µM	+	–
O=C(O)c1ccc(Nc2nc(-c3cc4ccccc4oc3=O)cs2)cc1O	–	–	–	–	–
O=C(COc1ccc(Cl)cc1)N1CCCC1	–	12	–	37	–
Cc1cccn2c(CN3CCSCC3)c(C(=O)N3CCOCC3)nc12	–	–	?	–	–
CN1CCSc2ccc(C(=O)NCc3cccc(F)c3)cc21	–	13	9.3µM	–	–
Cc1ccc(S(=O)(=O)N2CCCC2C(=O)Nc2nc3ccccc3s2)cc1 (centres undefined)	?	14	?	–	–
O=C(O)CCn1cc(C2CC(c3ccccc3)=NN2c2ccccc2)c(-c2ccccc2)n1 (centres undefined)	?	–	–	–	–
Cc1ccc(C2C(C(=O)c3cc4ccccc4o3)=C(O)C(=O)N2CCN2CCOCC2)cc1 (centres undefined)	–	–	?	–	–
COc1cccc(C(=O)Nc2sc3c(c2C(=O)O)CCCC3)c1	–	37	–	104	–
O=c1cc(-c2cccs2)oc2ccc(Cl)cc12	–	37	–	59	–
CC(=O)c1cn(CC(=O)Nc2ccccc2C(F)(F)F)c2ccccc12	–	–	?	·	–
SMILES	Pf growth 48h	Cycloheximide cs	Pf growth 96h	Shiga toxin inh	LmPK inh
COc1ccccc1NC(=O)CN1CCN(C2c3ccccc3-c3ccccc32)CC1	13.1µM	–	–	–	–
Cc1cc(/C=C2\SC(N)=NC2=O)c(C)n1-c1ccc(F)cc1	?	19.9	?	–	–
COC(=O)c1ccc(CSCC(=O)Nc2cc(OC)cc(OC)c2)o1	–	–	–	–	–
O=C(Nc1nnc(-c2ccco2)o1)c1cccc(N2C(=O)CCC2=O)c1	–	–	–	99	–
COc1ccc(S(=O)(=O)N2CCCC2C(=O)Nc2nc3c(s2)CCCC3)cc1 (centres undefined)	?	–	–	–	–
CC(=O)N/N=C(\C)c1cccc(NC(=O)c2cccs2)c1	–	–	–	–	–
COc1ccc(C(=O)NCCc2nnc3ccc(SCC(=O)N4CCCC4)nn23)cc1	–	–	–	–	–
Cc1c(C(=O)/C=C/c2cccs2)oc2ccc(F)cc12	·	36.0	–	72.6	–
CN(Cc1ccccc1)S(=O)(=O)c1csc(C(N)=O)c1	–	–	–	–	–
Cn1c(CSc2nc3ccccc3s2)nc2ccccc21	–	39.1	–	77.4	–
CCOc1ccc(N(CC(=O)Nc2cc(OC)cc(OC)c2)S(=O)(=O)c2c(C)[nH]c(=O)[nH]c2=O)cc1	–	–	–	–	–
CO/N=C(\C(=O)O)c1csc(NN=C(C)C)n1	–	–	–	–	–
Cc1cc(C)c2c(CN3CCN(Cc4ccccc4)CC3)cc(=O)oc2c1C	?	–	?	–	–
CCc1c(C)nc2ncnn2c1N1CCCC(C(=O)NCCc2ccc(OC)cc2)C1 (centres undefined)	?	–	–	–	–
COc1ccccc1NS(=O)(=O)c1ccc(C)c(C(N)=O)c1	–	–	5.2µM	–	–
Cc1[nH]n(-c2ccccc2)c(=O)c1C=NCCc1ccccc1	–	21	–[5.75 µM]	66	–
Cc1cc(C)nc(NS(=O)(=O)c2ccc(NC(=O)Cc3ccccc3)cc2)n1	–	–	13µM	–	–
O=C(N/N=C/c1sc(N2CCOCC2)nc1-c1ccccc1)c1ccccc1F	?	–	?	–	–
O=C(O)c1ccc(Nc2nc(-c3ccccc3)cs2)cc1	–	27	?	112	–
COc1ccc(-n2c(SCC(=O)Nc3ccccc3)nnc2-c2ccc(NS(=O)(=O)c3ccc(C)cc3)cc2)cc1	·	–	3.3µM	–	–
COC(=O)c1ccc(COc2ccc(C)cc2[N+](=O)[O-])o1	–	48	–	77	–
CCn1c(SCC(=O)c2ccc(C)cc2)nnc1-c1ccoc1C	–	27	15µM	–	–
CN(C)/C=C/C(=O)c1ccc(Cl)s1	–	16	?	–	–
C=CCNC(=O)N1CCc2nc(COc3ccccc3)c3c(c2C1)CO[C@@H](C)C3	·	·	·	·	–[11.5 µM]
CC(=O)c1sc(NC(=O)c2cccc(C)c2)nc1C	–	43	–	68	?
SMILES	Pf growth 48h	Cycloheximide cs	Pf growth 96h	Shiga toxin inh	LmPK inh
CCOC(=O)c1c(/C=N/Nc2ccccc2)c2sc(C)cc2n1C	9.3µM	·	?	·	·
CCOc1ccc(NS(=O)(=O)c2ccc(-c3coc(C)n3)cc2)cc1	–	–	–	–	–
Cc1ccc(-c2cc(C(=O)NCCCn3ccnc3)c3cc(Br)ccc3n2)o1	9.28µM	–	?	–	–
Cc1cccc(N=C2Sc3nc4c(C)c(C)ccc4cc3CN2CCN2CCOCC2)c1	12µM	–	7.4µM	–	–
CCCCN(C(=O)CSCC(=O)Nc1ccc(OC)cc1)c1c(N)n(Cc2ccccc2)c(=O)[nH]c1=O	–	·	–	·	·
O=C(Nc1ccc(N2CCCC2)c(Cl)c1)c1ccc([N+](=O)[O-])o1	?	89.9	?	+	–
CC(C)(C)C1CCc2[nH]c3ccccc3c(=O)c2C1 (centres undefined)	0.52µM	–	?	–	–
